From PubChem BioAssay (NCI)
About 83,000 compounds went through this panel and 20% of them were active in at least one assay; those are over-represented in the sample as a whole.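 96-well plates, one dose, 48 hours. Percent growth reported; active if below 10.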 The source made the active and inactive calls.

Assays:
Assay in all cases: NCI-60 one-dose screen, 48 h (100 = growth as untreated, 0 = no growth, -100 = all killed)
Conditions in all cases: 10 µM
HT29 colon = test system: HT29 colon
SNB-75 CNS = test system: SNB-75 CNS
SNB-19 CNS = test system: SNB-19 CNS
U251 CNS = test system: U251 CNS
PC-3 prostate = test system: PC-3 prostate
SK-MEL-5 melanoma = test system: SK-MEL-5 melanoma
UACC-62 melanoma = test system: UACC-62 melanoma
LOX IMVI melanoma = test system: LOX IMVI melanoma
SK-MEL-28 melanoma = test system: SK-MEL-28 melanoma
SK-MEL-2 melanoma = test system: SK-MEL-2 melanoma

Measured: growth

Nc1c(C(=O)Nc2ccccc2Cl)sc2nc3c(cc12)C(=O)CCC3
inactive: HT29 colon 40.2% | SNB-75 CNS 52.4% | SNB-19 CNS 51.1% | U251 CNS 73.3% | PC-3 prostate 37.1% | SK-MEL-5 melanoma 32.5% | UACC-62 melanoma 47.1% | LOX IMVI melanoma 55% | SK-MEL-28 melanoma 57.7% | SK-MEL-2 melanoma 35.4%

COC(=O)C(C(C[N+](=O)[O-])c1ccccc1)=P(c1ccccc1)(c1ccccc1)c1ccccc1 (stereo not given)
inactive: HT29 colon 67.7% | SNB-75 CNS 85.3% | SNB-19 CNS 98.4% | U251 CNS 88.3% | PC-3 prostate 85.4% | SK-MEL-5 melanoma 98.5% | UACC-62 melanoma 90% | LOX IMVI melanoma 58.1% | SK-MEL-28 melanoma 109% | SK-MEL-2 melanoma 89.4%

C=C1c2c(C)nn(-c3ccc(OC)cc3)c2N(C)C23C[C@@H]1C1(C)c4c(C)nn(-c5ccc(OC)cc5)c4N(C)C(C)(C[C@H]12)C3 (stereo not given in full)
inactive: HT29 colon 19.4% | SNB-75 CNS 59.6% | SNB-19 CNS 46.8% | U251 CNS 32.1% | SK-MEL-5 melanoma 16.1% | UACC-62 melanoma 26.9% | LOX IMVI melanoma 18.4% | SK-MEL-28 melanoma 56.8% | SK-MEL-2 melanoma 37.2%
active: PC-3 prostate -4.74%

Nc1c(C(=O)Nc2cccc(F)c2)sc2nc3c(cc12)C(=O)CCC3
inactive: HT29 colon 16.7% | SNB-75 CNS 24.9% | SNB-19 CNS 48.9% | U251 CNS 32.1% | PC-3 prostate 20.7% | SK-MEL-5 melanoma 43.2% | UACC-62 melanoma 43.4% | LOX IMVI melanoma 46.5% | SK-MEL-28 melanoma 49.7% | SK-MEL-2 melanoma 43.3%

CCOC(=O)C1CCc2c(ccc3ccccc23)N1CCC#N (stereo not given)
inactive: HT29 colon 100% | SNB-75 CNS 74.2% | SNB-19 CNS 99% | U251 CNS 89.7% | PC-3 prostate 84.9% | SK-MEL-5 melanoma 89.2% | UACC-62 melanoma 91% | LOX IMVI melanoma 85.7% | SK-MEL-28 melanoma 91.2% | SK-MEL-2 melanoma 134%

CC(C)(C#N)Nc1ccccc1
inactive: HT29 colon 99.5% | SNB-75 CNS 79.5% | SNB-19 CNS 98.9% | U251 CNS 95.4% | PC-3 prostate 108% | SK-MEL-5 melanoma 107% | UACC-62 melanoma 98.5% | LOX IMVI melanoma 97.8% | SK-MEL-28 melanoma 111% | SK-MEL-2 melanoma 109%

c1ccc2c(-c3nc(N4CCOCC4)c4c5c(sc4n3)CCCCCC5)cccc2c1
inactive: HT29 colon 101% | SNB-75 CNS 85.2% | SNB-19 CNS 104% | U251 CNS 91% | PC-3 prostate 95% | SK-MEL-5 melanoma 94% | UACC-62 melanoma 96.6% | LOX IMVI melanoma 105% | SK-MEL-28 melanoma 105% | SK-MEL-2 melanoma 104%

CCCCCCCCN(CCCCCCCC)CCCCCCCCCN1CCCc2cc(OC)ccc21
inactive: HT29 colon 84.8% | SNB-75 CNS 84.5% | SNB-19 CNS 98.3% | U251 CNS 90.7% | PC-3 prostate 85.2% | SK-MEL-5 melanoma 109% | UACC-62 melanoma 86.8% | LOX IMVI melanoma 88.6% | SK-MEL-28 melanoma 101% | SK-MEL-2 melanoma 101%

COc1cc(-c2nn3c(/C=C4/C(=O)Nc5ccccc54)c(-c4ccc(C)cc4)nc3s2)cc(OC)c1OC
inactive: HT29 colon 25.7% | SNB-75 CNS 18.3% | SNB-19 CNS 87.8% | U251 CNS 65.2% | PC-3 prostate 85.5% | SK-MEL-5 melanoma 12.2% | UACC-62 melanoma 58.5% | LOX IMVI melanoma 44.1% | SK-MEL-28 melanoma 29.1% | SK-MEL-2 melanoma 65.9%

O=C(Nc1nc2ccc(F)cc2s1)c1cc(-c2ccc(F)cc2)n2nc(-c3ccccc3)cc2n1
inactive: HT29 colon 92.7% | SNB-75 CNS 70.7% | SNB-19 CNS 88% | U251 CNS 102% | PC-3 prostate 84.2% | SK-MEL-5 melanoma 68.3% | UACC-62 melanoma 66.3% | LOX IMVI melanoma 85.9% | SK-MEL-28 melanoma 58.1% | SK-MEL-2 melanoma 111%

COc1cc(CNCCCCCCN2C(=O)c3cccc4cccc(c34)C2=O)ccc1O
inactive: HT29 colon 26.9% | SNB-75 CNS 67.1% | SNB-19 CNS 84.3% | U251 CNS 65.9% | PC-3 prostate 51.4% | SK-MEL-5 melanoma 10.6% | UACC-62 melanoma 80.5% | LOX IMVI melanoma 36.3% | SK-MEL-28 melanoma 18.7% | SK-MEL-2 melanoma 120%

O=C(Nc1ccc(CN2CCc3nc4cc(O)c(O)cc4cc32)cc1)c1ccc(Cl)c(Cl)c1
inactive: HT29 colon 109% | SNB-75 CNS 89.2% | SNB-19 CNS 96.7% | U251 CNS 105% | PC-3 prostate 101% | SK-MEL-5 melanoma 90.7% | UACC-62 melanoma 97% | LOX IMVI melanoma 104% | SK-MEL-28 melanoma 96.8% | SK-MEL-2 melanoma 105%

O=c1[nH]c2ccc(Cl)cc2c2ccccc12
inactive: HT29 colon 70.3% | SNB-75 CNS 33.2% | SNB-19 CNS 65.9% | U251 CNS 65.9% | PC-3 prostate 92.8% | SK-MEL-5 melanoma 70.6% | UACC-62 melanoma 88.3% | LOX IMVI melanoma 98.5% | SK-MEL-28 melanoma 94.6% | SK-MEL-2 melanoma 107%

Nc1nc(Nc2ccccc2)n[nH]1
inactive: HT29 colon 105% | SNB-75 CNS 90.6% | SNB-19 CNS 94.6% | U251 CNS 100% | PC-3 prostate 116% | SK-MEL-5 melanoma 106% | UACC-62 melanoma 90.7% | LOX IMVI melanoma 100% | SK-MEL-28 melanoma 109% | SK-MEL-2 melanoma 103%

CN1CCCNc2c(c(=O)c2=O)NCCCN(C)CCCNc2c(c(=O)c2=O)NCCCN(C)CCCNc2c(c(=O)c2=O)NCCCN(C)CCCNc2c(c(=O)c2=O)NCCCN(C)CCCNc2c(c(=O)c2=O)NCCCN(C)CCCNc2c(c(=O)c2=O)NCCCN(C)CCCNc2c(c(=O)c2=O)NCCC1
inactive: HT29 colon 59.3% | SNB-75 CNS 84.3% | SNB-19 CNS 40.5% | U251 CNS 15.2% | PC-3 prostate 77.5% | SK-MEL-5 melanoma 39.6% | UACC-62 melanoma 43.7% | LOX IMVI melanoma 58.1% | SK-MEL-28 melanoma 22.6% | SK-MEL-2 melanoma 76.6%

COc1cc(-c2cc(C(=O)N3CCN(C(=O)c4ccccc4NCc4cccs4)CC3)nc3cc(-c4ccccc4)nn23)cc(OC)c1OC
inactive: HT29 colon 28% | SNB-75 CNS 71% | SNB-19 CNS 85.1% | U251 CNS 72.1% | PC-3 prostate 34% | SK-MEL-5 melanoma 37.9% | UACC-62 melanoma 60% | LOX IMVI melanoma 70% | SK-MEL-28 melanoma 81.5% | SK-MEL-2 melanoma 68.4%

CCC(=O)N1C/C(=C/c2ccc(Cl)cc2)C(=O)/C(=C/c2ccc(Cl)cc2)C1
inactive: SNB-75 CNS 20%
active: HT29 colon -72.8% | SNB-19 CNS -19.3% | U251 CNS -80.1% | PC-3 prostate -44.1% | SK-MEL-5 melanoma -64.1% | UACC-62 melanoma -74.8% | LOX IMVI melanoma -85.7% | SK-MEL-28 melanoma -74.2% | SK-MEL-2 melanoma -21.5%

COc1cc(Nc2ccnc(NCCNc3ccnc4cc(Cl)ccc34)n2)cc(OC)c1
inactive: SNB-75 CNS 68.7% | SNB-19 CNS 64.2% | PC-3 prostate 46.5% | UACC-62 melanoma 51.1% | SK-MEL-2 melanoma 48.7%
active: HT29 colon 1.76% | U251 CNS 9.32% | SK-MEL-5 melanoma -92.8% | LOX IMVI melanoma -37.2% | SK-MEL-28 melanoma -94.9%

CC[C@H](C)C(=O)O[C@H]1CCC=C2C=C[C@H](C)C(CCC3C[C@@H](O)CC(=O)O3)[C@H]21 (stereo not given in full)
inactive: HT29 colon 92.3% | SNB-75 CNS 32.2% | SNB-19 CNS 56.2% | U251 CNS 16.8% | PC-3 prostate 31.1% | SK-MEL-5 melanoma 60% | UACC-62 melanoma 29.6% | LOX IMVI melanoma 11.6% | SK-MEL-28 melanoma 78.4% | SK-MEL-2 melanoma 19.5%

COc1ccc2nc3cc(Cl)ccc3c(NCCNCC(C)O)c2c1 (stereo not given)
active: HT29 colon -37.7% | U251 CNS -8.32%
inactive: SNB-75 CNS 63.7% | SNB-19 CNS 34% | PC-3 prostate 28.1% | SK-MEL-5 melanoma 81% | UACC-62 melanoma 54.1% | LOX IMVI melanoma 14.5% | SK-MEL-28 melanoma 54.7% | SK-MEL-2 melanoma 31.1%

CN1CCC2(CC1)NC(=O)c1c(c3ccc(Cl)c(Cl)c3n1C)C2C#N (stereo not given)
inactive: HT29 colon 44.8% | SNB-75 CNS 34.3% | SNB-19 CNS 77.8% | U251 CNS 90.6% | PC-3 prostate 67.1% | SK-MEL-5 melanoma 37.8% | LOX IMVI melanoma 76.6% | SK-MEL-28 melanoma 70.4% | SK-MEL-2 melanoma 99.6%
active: UACC-62 melanoma -69.4%

Nc1cc2c(cc1Cl)-c1ccc([N+](=O)[O-])cc1/C2=N\O
inactive: HT29 colon 82.5% | SNB-75 CNS 66.6% | SNB-19 CNS 93.6% | U251 CNS 67.7% | PC-3 prostate 52% | SK-MEL-5 melanoma 82.5% | UACC-62 melanoma 78% | LOX IMVI melanoma 53.8% | SK-MEL-28 melanoma 109% | SK-MEL-2 melanoma 106%

CC(C)=CCc1cc(O)cc2c1OC(C=C(C)C)C1=C2C(=O)C2=C(C1=O)S(=O)(=O)CCN2 (stereo not given)
inactive: HT29 colon 64.8% | SNB-75 CNS 72.2% | SNB-19 CNS 46.2% | SK-MEL-5 melanoma 16.2% | SK-MEL-28 melanoma 36.8% | SK-MEL-2 melanoma 28.8%
active: U251 CNS -14.3% | PC-3 prostate 6.32% | UACC-62 melanoma 9.11% | LOX IMVI melanoma 4.91%

Nc1ccc2cc(S(=O)(=O)O)cc(O)c2c1N=Nc1ccc(F)cc1
inactive: HT29 colon 107% | SNB-75 CNS 123% | SNB-19 CNS 104% | U251 CNS 115% | PC-3 prostate 91.5% | SK-MEL-5 melanoma 108% | UACC-62 melanoma 96% | LOX IMVI melanoma 93.5% | SK-MEL-28 melanoma 132% | SK-MEL-2 melanoma 101%

C#Cc1ccc(-n2c(/C=C/c3ccc(C(F)(F)F)cc3)nc3ncccc3c2=O)cc1
inactive: SNB-75 CNS 25.7% | SNB-19 CNS 68% | U251 CNS 39.2% | PC-3 prostate 29.4% | UACC-62 melanoma 17% | SK-MEL-28 melanoma 33.3%
active: HT29 colon 0.334% | SK-MEL-5 melanoma -73.6% | LOX IMVI melanoma -18% | SK-MEL-2 melanoma -37.1%

Clc1ccc(Nc2ccnc(NCCNc3ccnc4cc(Cl)ccc34)n2)cc1
active: HT29 colon -37.4% | SNB-75 CNS 4.36% | U251 CNS -48% | SK-MEL-5 melanoma -100% | UACC-62 melanoma -79.5% | LOX IMVI melanoma -79.5% | SK-MEL-28 melanoma -100% | SK-MEL-2 melanoma -76.1%
inactive: SNB-19 CNS 69.6% | PC-3 prostate 14.7%

COc1cc(-c2nc(Nc3nc4ccccc4s3)[nH]c(=O)c2C#N)cc(OC)c1O
inactive: HT29 colon 110% | SNB-75 CNS 88.6% | SNB-19 CNS 96.1% | U251 CNS 105% | PC-3 prostate 101% | SK-MEL-5 melanoma 106% | UACC-62 melanoma 102% | LOX IMVI melanoma 106% | SK-MEL-28 melanoma 110% | SK-MEL-2 melanoma 105%
